High-throughput results deposited in PubChem by National Center for Advancing Translational Sciences (NCATS).
This is a sample that favours compounds with a hit; in the whole collection about 17% have one here.
HT1080 IDH1KD tx: qHTS for induction of synthetic lethality in tumor cells producing 2HG: qHTS for the HT-1080-IDH1KD cell line; HT-1080 IDH1 knockdown viability, ATP luminescence, 48 h; Potency, µM (top dose mostly 46.1 µM), for the others: at the highest dose activity, negative = toxicity, actives largely listed as cytotoxic; 360,000 compounds, 2% hits; AID 686971, 2013;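 further: 0% = DMSO wells and -100% = cell-free medium wells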
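CellTiter-Glo luminescence after 48 h compound exposure at 37 degrees C of IDH1-knockdown HT-1080 cells in 5% FBS RPMI. %Activity scaled between DMSO wells and cell-free media wells, with curves fitted and assigned curve classes.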
TGFb inhibitor: qHTS for Inhibitors of TGF-b; 410,000 compounds, 1.2% hits; Potency, µM (series often up to 46.1 µM), for the others: at the highest dose activity, negative = inhibition, hits mostly inhibitors; HepG2 CAGA-GFP TGF-b/SMAD3 reporter, GFP fluorescence, 18 h; TGF-beta stimulated, 500 pg/mL final; further: on the % scale 0 is the no-effect control and ±100 the full control effect; nearly all actives have a fitted effect of over 65% in size
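Per well, imaged GFP fluorescence of HEPG2 CAGA-GFP cells gives the signal; cells get compound, then TGF-beta (500 pg/mL final), 18 h at 37 degrees C; %Activity versus -TGF-beta and +DMSO controls.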
TDP1 cell noCPT: qHTS for Inhibitors of human tyrosyl-DNA phosphodiesterase 1 (TDP1): qHTS in cells in absence of CPT | Potency, µM (doses to about 46.2 µM), for the others: at the top dose activity change, negative = growth inhibition, most hits filed as inhibitors | 420,000 compounds, 15% hits | DT40 Tdp1-/- hTDP1 cells, no CPT, ATP luminescence, 48 h; further: on the % scale 0 is the no-effect control and ±100 the full control effect; nearly all actives have a fitted effect of over 55% in size
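Growth of hTDP1-complemented DT40 Tdp1-knockout cells is measured by ATP luminescence after at least 48 hr compound exposure at 37 °C, with DMSO substituting for the 20 nM CPT used in the parallel screen.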
HepG2 viability: qHTS for Inhibitors of TGF-b: Cytotox Counterscreen | 410,000 compounds, 0.76% hits | Potency, µM (titrated, usually from 46.1 µM), for the others: top-dose activity change, negative = cytotoxicity, most hits filed as cytotoxic | AID 588856, 2011 | HepG2 CAGA-GFP viability, ATP luminescence, 18 h
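CellTiter-Glo luminescence gave cytotoxicity after 18 hours at 37 degrees C. The cells were HepG2 CAGA-GFP in 1% FBS DMEM, stimulated with 500 pg/mL TGF-beta after compound addition. %Activity was normalised to no-cell wells (complete cell-killing) and DMSO (no toxicity), and curves were fitted and classified.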
DT40 TDP1 CPT: qHTS for Inhibitors of human tyrosyl-DNA phosphodiesterase 1 (TDP1): qHTS in cells in presence of CPT; chicken DT40 Tdp1-/-;hTDP1 cells + 20 nM CPT, ATP luminescence, 48 h; Potency, µM (series often up to 46.2 µM), for inactives: at the highest dose activity change, negative = growth inhibition, most hits filed as inhibitors; 420,000 compounds, 12% hits; AID 686979, 2013; further: on the % scale 0 is the no-effect control and ±100 the full control effect; nearly all actives have a fitted effect of over 55% in size
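Chicken DT40 Tdp1-/- cells complemented with human TDP1, 400 cells/well, exposed to compounds plus 20 nM camptothecin for at least 48 h at 37 C; viability read as ATP content by CellTiter-Glo luminescence.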
HT1080-NT tox: qHTS for induction of synthetic lethality in tumor cells producing 2HG: qHTS for the HT-1080-NT fibrosarcoma cell line | HT-1080-NT fibrosarcoma viability, CellTiter-Glo ATP luminescence, 48 h | Potency, µM (titrated, usually from 46.1 µM), for the others: at the highest dose activity, negative = less viability, usual class: cytotoxic | 360,000 compounds, 1.6% hits | AID 686970, 2013;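 further: NT is the 2HG producing partner of a matched IDH1 knockdown line; 0% = DMSO-treated cells and -100% = media-only wells without cells; nearly all actives have a fitted effect of over 55% in size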
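750 cells/well, RPMI + 5% FBS; 2 h settle, compound pin-transfer, 48 h at 37 degrees C. CellTiter-Glo 10 min RT, luminescence. Normalized to DMSO and media-only wells.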
* marks the source's active call; other numbers are inactive results; ? = inconclusive; / = no result shown; [ ] = dose if it differs, or a comment. The call rests on the fitted dose curve; in most records, active means well fitted curve in the direction sought with a large enough effect; inconclusive means small, poorly fitted or top-dose-only effect, or another doubt; inactive means no such curve, though single readings can be large; an effect the other way counts as inactive or inconclusive. Potency means the concentration at half of the fitted maximal effect.

SMILES	HT1080 IDH1KD tx	TGFb inhibitor	TDP1 cell noCPT	HepG2 viability	DT40 TDP1 CPT	HT1080-NT tox
COc1cccc(CN(C)C(=O)c2cnn(-c3nccc(-c4ccc5c(c4)OCO5)n3)c2C)c1	/	/	0%	/	1%[9.04 µM]	/
COc1ccc(NC(=O)N(C)[C@H]2C[C@H]3c4[nH]c5ccc(-c6ccc7c(c6)OCO7)cc5c4CCN3C[C@H]2[C@H](C)O)cc1	23µM*	?	10µM*	-83%	8.2µM*	23µM*
O=C(C[n+]1cc(-c2ccccc2)n2c1CCCCC2)c1ccc(Br)cc1	-4%	-3%	23µM*	-31%	21µM*	-17%
CCOc1ccccc1C(=O)Nc1ccc(-n2nncc2C(C)(C)C)cc1	1%	?	15µM*	-25%	21µM*	5%
COc1ccc(NC(=O)N(C)[C@H]2C[C@H]3c4[nH]c5ccc(-c6ccc(OC)cc6)cc5c4CCN3C[C@H]2[C@H](C)O)cc1	16µM*	?	?	-103%	?	23µM*
FC(F)(F)c1ccc(N2CCN(c3cc(-c4ccccc4)nc4ncnn34)CC2)nc1	0%	?	3.3µM*	-22%	3.7µM*	-10%
CSc1ccc(CN(C)C(C)C(=O)NCC2CCCCC2)cc1 (stereo not drawn)	-21%	-21%	?	-8%	?	-13%
COc1ccccc1CN1CC(=O)N2CSC[C@H]2C1=O	0%	-3%	-6%	-22%	-3%	-3%
Cc1cccc(C)c1Nc1nc2ccccc2o1	11%	-11%	?	-7%	?	14%
O=C1CN(C(=O)COc2ccc(Cl)cc2Cl)C(c2ccc(F)cc2)c2cc(F)ccc2N1 (stereo not drawn)	/	29%	?	110%	21µM*	/
O=C(COC(=O)CCNS(=O)(=O)c1ccccc1)NC(=O)c1ccccc1	4%	0%	-14%	-3%	0%	9%
CC(CSc1nc2ccccc2s1)Cn1c(N2CCCC2)nc2c1c(=O)[nH]c(=O)n2C (stereo not drawn)	?	-5%	16µM*	-30%	?	-22%
